This is a sample that favours compounds with a hit; in the whole collection about 4.6% have one here.
CF NFkB inh: inhibitors of PAF-induced NF-kB signaling, primary screen, cell-based, GFP fluorescence, uHTS. KKLEB NF-kB-GFP reporter, GFP fluorescence overnight. inhibition, % at 5 µM. 0.86% of 360,000 active. AID 588850, 2011;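 active means at least 50% inhibition at 5 µM, scaled per plate between neutral and stimulator controls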;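 further: PAF is a Pseudomonas aeruginosa culture filtrate used as stimulus; plate controls were PAF-stimulated DMSO wells for no effect and unstimulated DMSO wells for full effect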
Mdm2-MdmX inh: inhibitors of human Mdm2-MdmX association, primary screen, cell-based, luminescence, split luciferase, SaOS-2, uHTS. Protein Mdm4 (Homo sapiens) + E3 ubiquitin-protein ligase Mdm2 (Homo sapiens), …. SaOS-2 split-luciferase Mdm2/MdmX complementation. inhibition, % at 8 µM. 3% of 330,000 active;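 active means inhibition of at least 50% at 8 µM in the primary screen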
Peg3 prom inh-1: Peg3 promoter-driven luciferase inhibitors, primary screen, cell-based, HeLa, luciferase luminescence | AID 588405, 2011 | 1.7% of 360,000 active | inhibition, % at 20 µM | HeLa PEG-Prom luciferase reporter, overnight;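 active means inhibition of at least 50% at 20 µM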
KKLEB cytotox: cytotoxicity in KKLEB CF airway cells, primary screen, cytotoxicity control for CF NF-kB inhibitor project, cell-based, uHTS, fluorescence assay plates | KKLEB CF airway cells viability, ATPlite luminescence, overnight; active compounds read low; cells stimulated with P. aeruginosa culture filtrate | activity change (cytotoxicity), % at 5 µM | 0.36% of 360,000 active;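 active means corrected activity change at or below -50% at 5 µM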
HIF-2a inh: HIF-2a reporter inhibitors, primary screen, luminescence, 786-0 RCC cells. inhibition, % at 18.8 µM. 0.72% of 360,000 active. 786-0 RCC cells HIF-2a reporter, luciferase luminescence, overnight;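 active means inhibition of the luminescence signal of 40% or more relative to plate controls, in a single-dose primary screen at 18.75 µM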
ABHD5 PLIN5 PPI: ABHD5-PLIN5 interaction inhibitors, primary screen, cell lysate, split luciferase complementation, luminescence | Perilipin-5 (Homo sapiens) + 1-acylglycerol-3-phosphate O-acyltransferase ABHD5 (Homo … | Split G. princeps luciferase complementation, 4 h | inhibition, % at 4 µM | 0.78% of 360,000 active;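 active means inhibition above the mean inhibition across every tested compound plus 3 SD, cut at about 22% in these data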;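 further: 0% = DMSO only wells and the 100% control is not disclosed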
Mdm2 MdmX conf-1: Mdm2-MdmX complex disruptors, retested hits, confirmation, luminescence, single concentration. shares compounds with Mdm2-MdmX inh. Mdm2-MdmX binding, luminescent assay. inhibition, % at 8 µM. 55% of 10,000 active
FLuc counter: full-length luciferase signal inhibition, confirmation, counter-screen for Mdm2/MdmX interaction inhibitor project, cell-based, single concentration, SaOS-2; shares compounds with Mdm2-MdmX inh; SaOS-2 full-length luciferase counterscreen, luminescence; inhibition, % at 8 µM; 77% of 6,200 active;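 active means mean inhibition at 8 µM reaching about 37%, which flags the compound as non-specific, limit read from the data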;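 further: p53-null SaOS-2 cells with luciferase driven by a doxycycline-inducible promoter; compound on cells about two nights before reading with doxycycline added after day one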
Peg3 prom inh-2: Peg3 promoter reporter inhibitors, retest, confirmation, cell-based, HeLa, luciferase reporter, single concentration | shares compounds with Peg3 prom inh-1 | HeLa PEG-Prom luciferase reporter, luminescence, overnight | inhibition, % at 20 µM | 84% of 1,300 active | AID 602417, 2012;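 active means at 20 µM dose, 40% or more inhibition averaged across four replicates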
CF NFkB inh conf: inhibitors of PAF-induced NF-kB signaling, retest, confirmation, cell-based, GFP fluorescence, single concentration | shares compounds with CF NFkB inh | KKLEB CF airway cells, overnight | inhibition, % at 5 µM | 64% of 1,300 active;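 further: stimulus PAF is a Pseudomonas aeruginosa filtrate and not platelet activating factor; plate controls were DMSO wells with stimulus for no effect and unstimulated DMSO wells for full effect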
ABHD5 PLIN5 conf: ABHD5-PLIN5 interaction inhibitors, confirmation, biochemical, luminescence. shares compounds with ABHD5 PLIN5 PPI. 67% of 2,200 active. inhibition, % at 4 µM. AID 651612, 2012; in the data active means inhibition above about 23%;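 further: 0% = DMSO vehicle wells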
HNF4 split-luc: HNF4 dimerization inhibitors, counter-screen for ABHD5-PLIN5 interaction inhibitor project, biochemical, split-luciferase complementation, luminescence. 77% of 2,200 active. shares compounds with ABHD5 PLIN5 PPI. AID 651674, 2012. inhibition, % at 4 µM;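 active means mean inhibition across replicate wells exceeding the computed hit threshold, cut at about 13% in these data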;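 further: light from luciferase halves that rejoin when HNF4 fusion proteins dimerize; 0% = DMSO only wells and the 100% control is not given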
Target sequence (P41235 whole entry, looked up, the tested form may be a part): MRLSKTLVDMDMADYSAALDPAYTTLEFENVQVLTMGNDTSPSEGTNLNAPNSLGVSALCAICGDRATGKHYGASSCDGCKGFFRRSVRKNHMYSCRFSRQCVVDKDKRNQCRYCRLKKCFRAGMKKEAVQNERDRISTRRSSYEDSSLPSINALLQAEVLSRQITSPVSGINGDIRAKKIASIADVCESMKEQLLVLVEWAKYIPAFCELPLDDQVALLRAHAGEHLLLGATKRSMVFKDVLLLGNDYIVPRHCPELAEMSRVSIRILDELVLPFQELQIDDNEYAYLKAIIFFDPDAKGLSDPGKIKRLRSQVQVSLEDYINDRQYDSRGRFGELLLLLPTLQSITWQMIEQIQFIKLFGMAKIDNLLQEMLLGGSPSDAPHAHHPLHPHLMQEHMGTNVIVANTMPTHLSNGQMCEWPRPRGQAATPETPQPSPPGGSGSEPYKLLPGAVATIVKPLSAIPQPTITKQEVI
Mdm2 MdmX conf-2: retested Mdm2-MdmX interaction blockers, confirmation, cell-based, luminescence, single concentration, set 2. shares compounds with HIF-2a inh. SaOS-2 split-luciferase Mdm2/MdmX complementation. inhibition, % at 8 µM. 99% of 740 active. AID 504601, 2011;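 active means mean inhibition of the luminescence signal across two replicates at or above 26 percent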
HIF-2a conf: HIF-2a reporter inhibitor retest, confirmation, luminescence, 786-0 RCC cells | shares compounds with HIF-2a inh | HIF-2a luciferase reporter luminescence, overnight | inhibition, % at 18.8 µM | 56% of 1,800 active | AID 651580, 2012;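 active means mean inhibition across four replicates of at least 40 percent at the single tested concentration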
HIF-1a counter: HIF-1a luciferase reporter signal reduction – MiaPaCa-2 cells, single concentration, counter-screen for HIF-2a inhibitor project, confirmation. AID 651589, 2012. inhibition, % at 18.8 µM. shares compounds with HIF-2a inh. MiaPaCa-2 HIF-1a luciferase reporter, desferoxamine, overnight. 72% of 1,800 active;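 active means mean inhibition of the reporter signal across four replicates at the single tested dose of 50% or more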
Active calls of the source: *; · = no result given. Unless noted, no stated cut-off is given here; in the data, active means inhibition above about 40%; inactive means the rest.

SMILES | CF NFkB inh | Mdm2-MdmX inh | Peg3 prom inh-1 | KKLEB cytotox | HIF-2a inh | ABHD5 PLIN5 PPI | Mdm2 MdmX conf-1 | FLuc counter | Mdm2 MdmX conf-2 | HIF-2a conf | HIF-1a counter | others
C#CCNC(=O)C[C@@H]1C[C@@]2(C(=O)OCC)CCC=C2N(Cc2ccc(Cl)cc2Cl)C1=O | · | · | · | · | 11 | -6 | · | · | · | · | ·
CCOc1ccc(C(=O)/C=C/c2cc(OC)c(OC)c(OC)c2)cc1 | 5 | 63* | 62* | -25 | 66* | 4 | 55* | 49* | · | 53* | 103*
CC1Cc2ccccc2N1c1ncnc(N)c1[N+](=O)[O-] (stereo not drawn) | 85* | 91* | 17 | -17 | 35 | 5 | 93* | 54* | 102* | · | ·
COc1ccc(C(=O)/C=C/C(=O)N(CC(=O)NC2CCCCC2)CC2CCCO2)c(O)c1 (stereo not drawn) | 48 | 60* | 106* | -17 | 94* | 66* | 29 | · | · | 99* | 107*
Cc1cccn2c(=O)c3cc(C(=O)NC4CCCC4)c(=N)n(CC4CCCO4)c3nc12 (stereo not drawn) | -3 | 23 | -5 | -13 | 12 | 3 | · | · | · | · | ·
O=C(CCl)Nc1ccccc1Sc1ccc(Cl)cc1 | 5 | 79* | 106* | -9 | 34 | -5 | 71* | 55* | 103* | · | · | Peg3 prom inh-2=85*
CCOc1ccc(Nc2ncnc3ccc([N+](=O)[O-])cc23)cc1 | 75* | 69* | 12 | -14 | 15 | -1 | 71* | 53* | 87* | · | · | CF NFkB inh conf=87*
CC(C)C[C@@H](CN1CCC[C@@H]1CN1C(=S)NC[C@@H]1Cc1ccccc1)N1C[C@H](Cc2ccc(O)cc2)N(CC2CCCCC2)C1=S | 23 | · | -12 | -10 | -1 | 2 | · | · | · | · | ·
CN(CC(=O)N1CCCCC1)S(=O)(=O)c1ccc(Cl)cc1 | -2 | -9 | -16 | 7 | 0 | -5 | · | · | · | · | ·
CCOC(=O)C1CCCN(C(=O)c2cc(-c3ccco3)nc3ccccc23)C1 (stereo not drawn) | 3 | 20 | -10 | 12 | 9 | 5 | · | · | · | · | ·
N/C(=N\OC(=O)c1ccc([N+](=O)[O-])cc1Cl)c1ccccn1 | -25 | 54* | 50* | -30 | 41* | 4 | 37 | · | · | 28 | 62* | Peg3 prom inh-2=21
CCOc1ccc(OCC(O)CN2CCN(S(=O)(=O)c3cccc(C(F)(F)F)c3)CC2)cc1 (stereo not drawn) | 3 | · | 21 | -10 | 4 | -8 | · | · | · | · | ·
CSc1nnc(NC(=O)c2nc(S(=O)(=O)Cc3cccc(C)c3)ncc2Cl)s1 | 90* | 100* | 101* | -50* | 73* | 30* | 92* | 50* | 103* | 33 | 107* | ABHD5 PLIN5 conf=86*;HNF4 split-luc=56*
CC(C)(C)c1ccc(C(=O)O/N=C(\N)c2ccccc2)cc1 | 3 | 97* | 104* | -12 | 72* | 7 | 88* | 23 | · | 87* | 87*
Cc1cccc(Oc2sc(C(=O)c3ccccc3)c(N)c2C#N)c1 | 37 | 58* | 42 | -26 | 43* | -4 | 33 | 42* | · | 20 | 43
CC(C)c1nnc(NC(=O)c2nc(S(=O)(=O)Cc3ccc(F)cc3)ncc2Cl)s1 | 89* | 100* | 106* | -101* | 64* | 44* | 57* | 52* | 103* | 66* | 107* | ABHD5 PLIN5 conf=92*;HNF4 split-luc=57*
CCN(CC)CCn1c(NS(=O)(=O)c2ccc(C)cc2)nc2ccccc21 | 9 | 11 | -10 | -13 | -8 | 13 | · | · | · | · | ·
O=c1c2ccccc2oc2cc(C#CC3(O)CCCCC3)ccc12 | 4 | 87* | 60* | -42 | 44* | -12 | 76* | 98* | · | 73* | 97* | Peg3 prom inh-2=59*
O=C(CCCCCn1nnc2ccccc2c1=O)Nc1ccccc1F | 11 | 6 | 7 | -16 | 3 | -5 | · | · | · | · | ·
CCC1CCCCN1C(=S)NC(=O)c1cccc([N+](=O)[O-])c1 (stereo not drawn) | 7 | 24 | 7 | -9 | 0 | 3 | · | · | · | · | ·
Cc1nnc(NC(=O)c2nc(S(=O)(=O)Cc3ccccc3C)ncc2Cl)s1 | 99* | 95* | 106* | -92* | 91* | 31* | 71* | 52* | 103* | 10 | 105* | ABHD5 PLIN5 conf=72*;HNF4 split-luc=48*

Source: PubChem BioAssay (several laboratories)
